Among the test systems are T-47D breast; BT-549 breast; MDA-MB-435 melanoma; MCF7 breast; HCT-116 colon; HCC-2998 colon; KM12 colon; SW-620 colon.
Common to all, as to assay: NCI-60 one-dose screen, 48 h (100 = growth as untreated, 0 = no growth, -100 = all killed)
Conditions in all cases: 10 µM unless noted

The panel holds about 83,000 compounds, 20% with a hit somewhere; the sample as a whole holds those more often.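 The test compound was applied at a single concentration to cells in 96-well plates for 48 hours, and percent growth was recorded.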 A number with no mark means an inactive call. Calls of active or inactive are those of the source. How the source made its calls: active means growth percent below 10; inactive means the rest.

Consider `Cc1cccc(C[C@H](NC(=O)Nc2ccc(Cl)cc2F)C(=O)N[C@@H]2C(=O)N3C[C@H](O)C[C@H]3C(=O)N3CCCC[C@H]3C(=O)N[C@@H](C)C(=O)N3C[C@H](C)C[C@H]3C(=O)O[C@H]2C)c1`, for which the growth in the assay with T-47D breast was 5.41% (active); in the assay with BT-549 breast it was -9.79% (active); in the assay with MDA-MB-435 melanoma it was -5.25% (active); in the assay with MCF7 breast, 6.39% (active); in the assay with HCT-116 colon, -31.6% (active); with HCC-2998 colon it was -49% (active). Also, the growth in the assay on KM12 colon was -31.4% (active).
As for `CC(C)C1=NOC(=O)C1=Cc1cn(-c2ccccc2)nc1-c1ccccc1`, the growth with T-47D breast was 76.2%; in the assay with BT-549 breast, 114%; in the assay with MDA-MB-435 melanoma, 73.2%; in the assay with SW-620 colon, 60.1%; in the assay with HCT-116 colon, 28.9%; in the assay with HCC-2998 colon it was 91.8%. Also, the growth in the assay with KM12 colon was 79.5%.
Take `C=C(C)[C@@H]1CC[C@]2(C(=O)OC)CC[C@]3(C)[C@H](CC[C@@H]4[C@@](C)(CCc5nn[nH]n5)[C@H](C(=C)C)CC[C@]43C)[C@@H]12`: the growth was -5.51% [100 µM] (active) with T-47D breast; -12.1% [100 µM] (active) with BT-549 breast; -54% [100 µM] (active) with MDA-MB-435 melanoma; 5.06% [100 µM] (active) in the assay on MCF7 breast; -21.5% [100 µM] (active) with HCT-116 colon; -53.5% [100 µM] (active) with HCC-2998 colon. In addition, the growth with KM12 colon is -43.7% [100 µM] (active).
With `CC(C)(C)c1cc(C(=O)Nc2cc3ccccc3cc2C(=O)NCCN)cc(C(C)(C)C)c1`, the growth in the assay with T-47D breast is -69% (active); with BT-549 breast, 82.2%; with MDA-MB-435 melanoma it was -88.3% (active); with MCF7 breast, -85.6% (active); with HCT-116 colon it was -91.8% (active); in the assay on HCC-2998 colon it was -86.5% (active). In the assay with KM12 colon, the growth is -94.5% (active).
On to `CCOc1ccccc1/C=N\Nc1ccc(S(=O)(=O)c2ccc(N/N=C/c3ccccc3OCC)cc2)cc1`, for which the growth is 75.6% in the assay on T-47D breast; 83.4% with BT-549 breast; 99.3% with MDA-MB-435 melanoma; 79.1% with MCF7 breast; 87.5% with HCT-116 colon; 107% with HCC-2998 colon. In the assay on KM12 colon, the growth was 91.5%.
On to `CCn1cc(-c2ccnc(NCCNS(=O)(=O)c3ccc(Br)cc3)c2)c(-c2cccc(OC)c2)n1`, for which the growth was 16.3% in the assay with T-47D breast; 99.7% with BT-549 breast; 83.7% in the assay with MDA-MB-435 melanoma; 81.7% in the assay with SW-620 colon; 51.6% with HCT-116 colon; 111% in the assay on HCC-2998 colon. Also, the growth with KM12 colon was 82.8%.
For the molecule `C[n+]1cccc(NC(=O)c2ccc3ccc4ccc(C(=O)Nc5ccc[n+](C)c5)nc4c3n2)c1`, the growth in the assay on T-47D breast was 12%; in the assay with BT-549 breast it was 90.4%; in the assay on MDA-MB-435 melanoma it was 67.8%; with SW-620 colon, 56%; with MCF7 breast, 54%; in the assay with HCT-116 colon it was 43.1%. Besides, in the assay with KM12 colon, the growth was 42.2%.
Take `O=C1CC(c2ccc3c(c2)OCO3)Nc2ccccc21` (centres undefined): the growth was 27.5% in the assay on T-47D breast; 42.2% in the assay with BT-549 breast; -22.6% (active) in the assay with MDA-MB-435 melanoma; 15.9% in the assay on MCF7 breast; 17% in the assay on HCT-116 colon; 35.3% in the assay with HCC-2998 colon. For the same molecule, the growth with KM12 colon was 17.1%.
For the molecule `Ic1ccc2[nH]cc(SSc3c[nH]c4ccc(I)cc34)c2c1`, the growth in the assay with T-47D breast is 26.7%; in the assay with BT-549 breast it was 31.5%; with MDA-MB-435 melanoma it was 24.3%; in the assay on MCF7 breast, -29.4% (active); in the assay with HCT-116 colon, 10.1%; in the assay on HCC-2998 colon, 4.84% (active). The growth in the assay on KM12 colon is 6.3% (active).
In the case of `O=C(NNc1ccc(-c2ccccc2)nn1)c1ccc(F)cc1`, the growth was 88.7% in the assay on T-47D breast; 95.1% in the assay on BT-549 breast; 100% in the assay with MDA-MB-435 melanoma; 91% in the assay with MCF7 breast; 103% in the assay with HCT-116 colon; 102% in the assay with HCC-2998 colon. In addition, the growth in the assay on KM12 colon is 102%.
On to `C#C[C@]1(O)CC[C@H]2[C@@H]3CC=C4c5nc(Nc6ncccn6)sc5CC[C@]4(C)[C@H]3CC[C@@]21C`, for which the growth was 40% with T-47D breast; 19.5% in the assay on BT-549 breast; 50.5% in the assay with MDA-MB-435 melanoma; 60.4% with SW-620 colon; 59.7% with MCF7 breast; 22.3% in the assay with HCT-116 colon. Besides, the growth in the assay on KM12 colon was 48.5%.
For `CCOC(=O)c1nn(C2CCCCO2)c2ccc(NC(=O)CSc3nc4ccccc4c(=O)[nH]3)cc12` (centres undefined), the growth in the assay with T-47D breast was 99.1%; in the assay with BT-549 breast, 89.6%; with MDA-MB-435 melanoma it was 107%; in the assay with MCF7 breast, 92.1%; in the assay on HCT-116 colon, 101%; in the assay with HCC-2998 colon it was 115%. For the same molecule, the growth with KM12 colon was 102%.
For the molecule `COc1ccc2nc3cc(Cl)ccc3c(Nc3ccc(O)c(CN4CCCC4)c3)c2c1`, the growth with T-47D breast was 35.8%; with BT-549 breast, 79.2%; in the assay on MDA-MB-435 melanoma it was -61.5% (active); in the assay with SW-620 colon, -65.7% (active); in the assay on MCF7 breast, 43.4%; in the assay with HCT-116 colon it was -45% (active). For the same molecule, in the assay with KM12 colon, the growth is 19.2%.
With `CC(C)C1=NOC(=O)C1=Cc1cn(-c2cccnc2)nc1-c1ccccc1`, the growth in the assay on T-47D breast is 92.6%; in the assay with BT-549 breast it was 125%; with MDA-MB-435 melanoma, 95.1%; in the assay on SW-620 colon it was 88.8%; with HCT-116 colon, 81.2%; with KM12 colon it was 102%.
Take `O=C1CC(c2ccccc2)Cc2nc3ccc(Cl)cc3cc21` (centres undefined): the growth is 75.5% in the assay with T-47D breast; 4.62% (active) in the assay on BT-549 breast; -38.6% (active) in the assay on MDA-MB-435 melanoma; 54% in the assay on MCF7 breast; 5.45% (active) with HCT-116 colon; 5.28% (active) in the assay with HCC-2998 colon. In the assay on KM12 colon, the growth is 1.73% (active).

The values above are taken from PubChem BioAssay (NCI).
